# USP17 inh – human USP17-like deubiquitinase inhibition; AID 1645855; purified USP17, Ub-rhodamine cleavage fluorescence, 3 h; inhibition, % at 50 µM; 47,000 tested, 6.5% active
# USP30 inh – human USP30 deubiquitinase inhibition | inhibition, % at 25 µM | purified USP30, Ub-rhodamine cleavage fluorescence | 47,000 tested, 5.3% active
# Target sequence (Q70CQ3 whole entry, looked up): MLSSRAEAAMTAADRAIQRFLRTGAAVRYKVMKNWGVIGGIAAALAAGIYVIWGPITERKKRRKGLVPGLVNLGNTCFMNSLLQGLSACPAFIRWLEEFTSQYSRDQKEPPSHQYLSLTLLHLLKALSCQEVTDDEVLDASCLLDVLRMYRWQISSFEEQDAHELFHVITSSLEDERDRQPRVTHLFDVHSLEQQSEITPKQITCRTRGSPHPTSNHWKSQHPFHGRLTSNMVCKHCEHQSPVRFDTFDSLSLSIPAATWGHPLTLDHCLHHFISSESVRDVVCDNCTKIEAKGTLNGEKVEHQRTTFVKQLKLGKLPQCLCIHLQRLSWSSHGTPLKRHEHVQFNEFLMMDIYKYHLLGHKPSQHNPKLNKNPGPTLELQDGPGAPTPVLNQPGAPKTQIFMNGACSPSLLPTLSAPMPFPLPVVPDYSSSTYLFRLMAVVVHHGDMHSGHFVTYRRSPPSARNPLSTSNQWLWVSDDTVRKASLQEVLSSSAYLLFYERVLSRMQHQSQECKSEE
# An asterisk follows results filed as active; i = inactive; . = no result given. A selection: hits, their analogues and other compounds. The true share with any hit is near 9.6%. No stated cut-off is given here; in the data, active means inhibition above about 30%; inactive means the rest.
SMILES,USP17 inh,USP30 inh
COc1cccc(CNC(=O)Cc2cccc3ccccc23)c1,7,-55
O=C(c1ccc(Cl)cc1)[C@H]1[C@]2(C(=O)Nc3ccccc32)[C@@H]2CCCN2[C@@]12C(=O)Nc1ccccc12,11,5
O=C(Cc1ccc(-n2c(=O)c3ccccc3n(CC(=O)NCCC3=CCCCC3)c2=O)cc1)NCCc1ccccc1,6,-35
Cc1cccc(C)c1N1CCN(Cc2ccc(Cl)nc2)CC1,-17,.
O=C1OCC2=C1C(c1ccsc1)CC(=O)N2c1ccc(C(F)(F)F)cc1 (stereo not drawn),.,25
O=C(NCCN1CCN(c2nccc(C(F)(F)F)n2)CC1)c1cccs1,4,0
COc1ccc(Nc2cc(C(=O)NCCCN(CC(C)C)CC(C)C)c3ccccc3n2)cc1,17,21
C/C1=C/CC(O)/C=C/C(C)C(O)C(C)/C=C(\C)C(=O)c2c(O)c(C)cc3c2C(=O)C(Cl)=C(NC(=O)\C=C/C=C/C=C\C(C)C(O)CC1=O)C3=O (stereo not drawn),74*,-98
Nc1nc(OCc2ccccc2)c2[nH]c(/C=C/c3cccs3)nc2n1,17,84*
Cc1nnc(-c2ccc3ccn(CC(=O)N4CCN(c5ccccc5)CC4)c3c2)o1,93*,50*
Cc1cccnc1Nc1nccc(C2CN(c3cnccn3)C2)n1,-6,15
COc1ccc(CCC(=O)N2CCN(c3cc(C)n4cnnc4n3)CC2)cc1,18,8
COc1cnc(-c2ccccn2)nc1Sc1cccc(C(F)(F)F)c1,-25,18
N#Cc1ccc(NC(=O)Nc2cccn(Cc3c(F)cccc3Cl)c2=O)cc1,78*,-27
O=C(N1CCC2(CC1)CC2)C1(c2ccc(Cl)cc2)CCOCC1,-10,.
COc1ccc(C(=O)NC(Cc2ccccc2)c2nc3ccccc3[nH]2)c(OC)c1 (stereo not drawn),71*,1
O=C(COc1ccc(Cl)cc1Cl)NCCCc1ccccc1,5,32*
COc1ccccc1CNC(=O)CCC(=O)Nc1ccc2nc(N3CCC(C)CC3)cc(C)c2c1,32*,-12
COc1cc2cc3c(c(O)c2c(O)c1-c1c(OC)cc2cc4c(c(O)c2c1O)C(=O)OC1CC(C)OC41)C(=O)OC1CC(C)OC31 (stereo not drawn),61*,-62
Cc1ccc(F)cc1S(=O)(=O)NCc1ccc(N2CCN(C)CC2)cc1,16,36*
CCC(C)NC(=O)c1nc(-c2ccc3c(c2)OCC(=O)N3C)no1 (stereo not drawn),5,10
CCOC(=O)CC(NC(=O)CCc1c(C)nc2c(c1C)c(=O)n(C)c(=O)n2C)c1ccc(C)cc1 (stereo not drawn),14,31*
O=C(Cn1cnc2c(nc3n2CCCCC3)c1=O)NCc1ccco1,5,11
CC(C)c1nc(C2CCCN2C(=O)c2ccc(N(C)C)nn2)no1 (stereo not drawn),-6,-5
COc1ccc(C(CNC(=O)c2cc(=O)[nH]c3ccccc23)N2CCCC2)cc1 (stereo not drawn),1,-19
SMILES,USP17 inh,USP30 inh
COc1cc2c(=O)c(C(=O)c3ccc(F)cc3)cn(CC(=O)Nc3ccc(F)cc3)c2cc1OC,33*,-19
CC(=O)Nc1ccc(C(=O)N2CCC3(CC2)CO[C@@H]([C@@]2(C)CC[C@H](O)C(C)(C)O2)C3)cc1,.,16
O=C1CC(c2cc(F)ccc2F)c2cc3c(cc2N1)OCCO3 (stereo not drawn),9,20
CSc1nnc(-c2ccc(C(C)(C)C)cc2)n1Cc1ccccc1,14,33*
O=C(Nc1cccc2ccccc12)C1CCCN(S(=O)(=O)Cc2ccc(F)cc2)C1 (stereo not drawn),20,14
O=C(CCN1C(=O)c2ccccc2Sc2ncccc21)Nc1cc(F)ccc1F,8,-109
O=C(OCC(=O)N1CCCCCC1)c1ccc2[nH]c3c(c2c1)CCCC3,15,-37
CCc1ccc(OC(C)C(=O)Nc2ccc3nsnc3c2)cc1 (stereo not drawn),25,6
Cc1ccc(Cl)cc1NC(=O)CSc1ncnc2c1oc1ccccc12,31*,5
O=S(=O)(c1ccc(-c2noc(-c3ccccn3)n2)cc1)N1CCCCC1,30,8
CS(=O)(=O)NC[C@H]1OC[C@@H]2CCN(c3ncc(F)cn3)C[C@@H]21,-4,-6
Cc1cc(C)n2nc(C(=O)N3CCCCC3c3nc4ccccc4s3)nc2n1 (stereo not drawn),9,10
CCOc1ccc2[nH]c3c(=O)n(CCN4CCNCC4)cnc3c2c1,2,5
CC(C)CCN1C(=O)C2C(C(=O)Nc3ccc(Oc4ccccc4)cc3)C3C=CC2(O3)C1C(=O)NC1CCCCC1 (stereo not drawn),.,63*
Cc1cc(O)cc2cc3c(c(O)c12)C(=O)CCC3O (stereo not drawn),51*,-89
CCN1C(=O)[C@H]2CN(c3ncccn3)C[C@H]2C12CCN(C(=O)NCC(C)C)CC2,-30,-1

# Screens (PubChem BioAssay)
